Test results reported in PubChem BioAssay (NCI).
This is part of a sample that, as a whole, favours compounds with a hit. Of some 83,000 tested, about 20% had one in any assay.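 Step 1: grow cells in 96-well plates. Step 2: add test compound at a single concentration. Step 3: incubate 48 h. Step 4: record percent growth.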 Values without a mark were called inactive. Calls of active or inactive are those of the source. Rule for the calls: active = growth percent below 10; inactive = the rest.

These molecules were tested on NCI-H460 lung (assay: NCI-60 one-dose screen, 48 h (100 = growth as untreated, 0 = no growth, -100 = all killed)). Conditions: 10 µM unless noted.

Row | SMILES | growth
1 | CCOC(=O)[C@H](CSSc1ncnc2cc[nH]c12)NC(=O)[C@@H](C)c1ccc2cc(OC)ccc2c1 | 32.7%
2 | CC(C)C[C@H](NC(=O)Cn1ccc(NCc2ccccc2)cc1=O)B(O)O | 60.5%
3 | COc1ccc(C(=O)c2cc(OC)c(OC)c(OC)c2)cc1/C=C/C(=O)c1ccc(O)cc1 | 9.99% (active)
4 | Cc1cccc(NC(=O)c2sc3nc4c(cc3c2N)CCC4)c1C | 10.8%
5 | COc1cc(-c2cc(/C=C3\CCCCC3=O)[nH]n2)cc(OC)c1OC | 104%
6 | COc1cccc(C2CC(=O)Nc3c2c(C)nn3-c2nc3ccccc3[nH]2)c1OC (stereo not drawn) | 50.2%
7 | CCNC(=O)C1CCCN1C(=O)C(CCCN=C(N)N)NC(=O)C(CC(C)C)NC(=O)C(CC(C)C)NC(=O)C(Cc1ccc(O)cc1)NC(=O)C(CO)NC(=O)C(Cc1c[nH]c2ccccc12)NC(=O)C(Cc1cnc[nH]1)NC(=O)C1CCC(=O)N1 (stereo not drawn) | 107%
8 | COc1ccc(-c2nc3sccn3c2-c2ccnc(NCCCNS(=O)(=O)c3ccc(F)cc3)n2)cc1 | 19.5%
9 | CCCCCC(=O)OCc1ccccc1 | 109%
10 | CN(C)c1nc(N)c(N=O)c(N)n1 | 110%
11 | COc1ccc(Cn2cc(COc3cc(/C=C/C(=O)c4cc(OC)c(OC)c(OC)c4)ccc3OC)nn2)cc1 | 96.4%
12 | CCOC(=O)C(Cc1ccccc1)n1c(O)c(C=Nc2ccc(C(=O)OCCN(CC)CC)cc2)sc1=O (stereo not drawn) | 99.3%
13 | COc1cc(Cn2c(SCC(=O)Nc3ccc(Cl)cc3)nc3ccccc3c2=O)cc(OC)c1OC | 17.7%
14 | Cc1ccc(S(=O)(=O)NCCCNc2nccc(-c3c(-c4ccccc4)nc4sccn34)n2)cc1 | 52%
15 | Cc1cc(-c2ccccc2)c(C)n1Cc1ccc(Cl)cc1 | 20.8%
16 | CN(C)c1ccc(C2CC(c3ccccc3)=NN2/C=C2\SC(=O)NC2=O)cc1 (stereo not drawn) | 67.2%
17 | C=C1C(=O)O[C@H]2[C@H]1CC/C(COC(=O)NCCc1ccc(OC)cc1)=C\CC[C@@]1(C)O[C@@H]21 | 68.7%
18 | O=C(CCCn1c(=O)c2sc3ccccc3c2n2nnc(-c3ccccc3)c12)NCCc1cnc[nH]1 | -44.1% (active)
19 | O=C1c2ccccc2C(=O)c2c1oc1oc3c(c(=O)c21)c(=O)n(-c1ccccc1)c1ccccc31 | 33.6%
20 | COc1ccc(Cn2c(SC)nc(=O)n(Cc3ccc(Cl)cc3)c2=O)cc1 | 103%

Row | SMILES | growth
21 | COc1cc(CNC(=O)CCSc2nc3ccccc3c(=O)n2Cc2cc(OC)c(OC)c(OC)c2)cc(OC)c1OC | 13.7%
22 | O=C(COc1ccccc1)N1N=C(c2ccc(Cl)cc2)CC1c1c[nH]c2ccccc12 (stereo not drawn) | 47.9%
23 | CC(=O)n1cc([C@H]2CC[C@H](c3cn(C(C)=O)c4ccccc34)c3c2[nH]c2ccccc32)c2ccccc21 | 90.4%
24 | CCN(CC)CCCC(C)N=c1cc(Nc2cc(=NC(C)CCCN(CC)CC)c3cc(OC)ccc3o2)oc2ccc(OC)cc12 (stereo not drawn) | -38.7% (active)
25 | CC1(C)OC2COC3(C(=O)O)OC(C)(C)OC3C2O1 (stereo not drawn) | 103%
26 | Cc1ccc(Cn2c(-c3nonc3N)nc3ccccc32)cc1 | 71.4%
27 | COc1cc2nc(N3CCC[C@@H](NC4=CC(=O)c5ccccc5C4=O)C3)nc(N)c2cc1OC | -72.9% (active)
28 | O=C(Nc1ccc(Cl)cc1)c1cc(-c2ccc(F)cc2)c2sc(=O)[nH]c2n1 | 1.4% (active)
29 | Cc1cc(C)c(S(=O)(=O)N2CCN(c3cc4c(cc3F)c(=O)c(C(=O)O)cn4C3CC3)CC2)c(C)c1 | 39.5%
30 | O=C(CCCn1c2c(sc3ccccc32)c(=O)n2nnc(-c3ccccc3)c12)NCCc1cnc[nH]1 | -93.2% (active)
31 | COc1ccc2c(c1)NC(=O)CN2c1nc(NC2CC2)nc2ccccc12 | 2.27% (active)
32 | C=C1C(=O)O[C@H]2[C@H](O)[C@@H](C)CCC/C(C)=C/CC[C@@]3(C)O[C@@H]3C[C@@H]12 | 91.4%
33 | COc1ccc(/C=C/C(=O)c2cc(OC)c(OC)c(OC)c2)cc1OCc1cn(Cc2ccc(F)cc2)nn1 | 95.8%
34 | O=C(CCC(=O)OC1CCCC1)OC1CCCC1 | 104%
35 | CCN(C(=O)c1cc2ncccc2[nH]1)[C@H]1CCC[C@@H](NCc2cccc(F)c2)C1 | 105%
36 | CCCCCCCCCCCCCCCCC(Br)C(=O)O (stereo not drawn) | 108%
37 | COc1cc2nc(Cl)nc(NCCO)c2cc1OC | 95.7%
38 | CCOC(=O)C1=C(CSC(=S)N(C2CCCCC2)C2CCCCC2)N(C)C(=O)NC1c1ccccc1 (stereo not drawn) | 12.7%
39 | CC1=C(C#N)C(C)(C)C(C#N)=C(C)N1 | 106%

These molecules were tested on HOP-92 NSCLC in the same assay as above. Conditions: 10 µM unless noted.

Row | SMILES | growth
40 | CCOC(=O)[C@H](CSSc1ncnc2cc[nH]c12)NC(=O)[C@@H](C)c1ccc2cc(OC)ccc2c1 | 46%
41 | CC(C)C[C@H](NC(=O)Cn1ccc(NCc2ccccc2)cc1=O)B(O)O | 2.85% (active)
42 | COc1ccc(C(=O)c2cc(OC)c(OC)c(OC)c2)cc1/C=C/C(=O)c1ccc(O)cc1 | 42.8%
43 | Cc1cccc(NC(=O)c2sc3nc4c(cc3c2N)CCC4)c1C | 17.7%
44 | COc1cc(-c2cc(/C=C3\CCCCC3=O)[nH]n2)cc(OC)c1OC | 86.4%
45 | COc1cccc(C2CC(=O)Nc3c2c(C)nn3-c2nc3ccccc3[nH]2)c1OC (stereo not drawn) | 85.4%
46 | CCNC(=O)C1CCCN1C(=O)C(CCCN=C(N)N)NC(=O)C(CC(C)C)NC(=O)C(CC(C)C)NC(=O)C(Cc1ccc(O)cc1)NC(=O)C(CO)NC(=O)C(Cc1c[nH]c2ccccc12)NC(=O)C(Cc1cnc[nH]1)NC(=O)C1CCC(=O)N1 (stereo not drawn) | 92%
47 | COc1ccc(-c2nc3sccn3c2-c2ccnc(NCCCNS(=O)(=O)c3ccc(F)cc3)n2)cc1 | 44.2%
48 | CCCCCC(=O)OCc1ccccc1 | 96.3%
49 | CN(C)c1nc(N)c(N=O)c(N)n1 | 102%
50 | COc1ccc(Cn2cc(COc3cc(/C=C/C(=O)c4cc(OC)c(OC)c(OC)c4)ccc3OC)nn2)cc1 | 45%
51 | CCOC(=O)C(Cc1ccccc1)n1c(O)c(C=Nc2ccc(C(=O)OCCN(CC)CC)cc2)sc1=O (stereo not drawn) | 84.2%
52 | COc1cc(Cn2c(SCC(=O)Nc3ccc(Cl)cc3)nc3ccccc3c2=O)cc(OC)c1OC | -20.8% (active)
53 | Cc1ccc(S(=O)(=O)NCCCNc2nccc(-c3c(-c4ccccc4)nc4sccn34)n2)cc1 | 93.8%
54 | Cc1cc(-c2ccccc2)c(C)n1Cc1ccc(Cl)cc1 | 54.2%
55 | CN(C)c1ccc(C2CC(c3ccccc3)=NN2/C=C2\SC(=O)NC2=O)cc1 (stereo not drawn) | 91.5%
56 | C=C1C(=O)O[C@H]2[C@H]1CC/C(COC(=O)NCCc1ccc(OC)cc1)=C\CC[C@@]1(C)O[C@@H]21 | 21.9%
57 | O=C(CCCn1c(=O)c2sc3ccccc3c2n2nnc(-c3ccccc3)c12)NCCc1cnc[nH]1 | -54.5% (active)
58 | O=C1c2ccccc2C(=O)c2c1oc1oc3c(c(=O)c21)c(=O)n(-c1ccccc1)c1ccccc31 | 80%
59 | COc1ccc(Cn2c(SC)nc(=O)n(Cc3ccc(Cl)cc3)c2=O)cc1 | 90%

Row | SMILES | growth
60 | COc1cc(CNC(=O)CCSc2nc3ccccc3c(=O)n2Cc2cc(OC)c(OC)c(OC)c2)cc(OC)c1OC | 44.6%
61 | O=C(COc1ccccc1)N1N=C(c2ccc(Cl)cc2)CC1c1c[nH]c2ccccc12 (stereo not drawn) | 62.1%
62 | CC(=O)n1cc([C@H]2CC[C@H](c3cn(C(C)=O)c4ccccc34)c3c2[nH]c2ccccc32)c2ccccc21 | 85.3%
63 | CCN(CC)CCCC(C)N=c1cc(Nc2cc(=NC(C)CCCN(CC)CC)c3cc(OC)ccc3o2)oc2ccc(OC)cc12 (stereo not drawn) | -29.9% (active)
64 | CC1(C)OC2COC3(C(=O)O)OC(C)(C)OC3C2O1 (stereo not drawn) | 98.3%
65 | Cc1ccc(Cn2c(-c3nonc3N)nc3ccccc32)cc1 | 77.6%
66 | COc1cc2nc(N3CCC[C@@H](NC4=CC(=O)c5ccccc5C4=O)C3)nc(N)c2cc1OC | 84.8%
67 | O=C(Nc1ccc(Cl)cc1)c1cc(-c2ccc(F)cc2)c2sc(=O)[nH]c2n1 | -24.2% (active)
68 | Cc1cc(C)c(S(=O)(=O)N2CCN(c3cc4c(cc3F)c(=O)c(C(=O)O)cn4C3CC3)CC2)c(C)c1 | 46.9%
69 | O=C(CCCn1c2c(sc3ccccc32)c(=O)n2nnc(-c3ccccc3)c12)NCCc1cnc[nH]1 | -75.7% (active)
70 | COc1ccc2c(c1)NC(=O)CN2c1nc(NC2CC2)nc2ccccc12 | 3.22% (active)
71 | C=C1C(=O)O[C@H]2[C@H](O)[C@@H](C)CCC/C(C)=C/CC[C@@]3(C)O[C@@H]3C[C@@H]12 | 58%
72 | COc1ccc(/C=C/C(=O)c2cc(OC)c(OC)c(OC)c2)cc1OCc1cn(Cc2ccc(F)cc2)nn1 | 55.9%
73 | O=C(CCC(=O)OC1CCCC1)OC1CCCC1 | 73.1%
74 | CCN(C(=O)c1cc2ncccc2[nH]1)[C@H]1CCC[C@@H](NCc2cccc(F)c2)C1 | 92.1%
75 | CCCCCCCCCCCCCCCCC(Br)C(=O)O (stereo not drawn) | 120%
76 | COc1cc2nc(Cl)nc(NCCO)c2cc1OC | 95.6%
77 | CCOC(=O)C1=C(CSC(=S)N(C2CCCCC2)C2CCCCC2)N(C)C(=O)NC1c1ccccc1 (stereo not drawn) | 69%
78 | CC1=C(C#N)C(C)(C)C(C#N)=C(C)N1 | 95.6%
